Experimental findings from PubChem BioAssay AID1347426 (Functional Genomics Laboratory (NCATS/FGL), 2020) are described below.

About 1,400 (4.5%) of roughly 31,000 sequences were called active. This excerpt belongs to a sample that is enriched for actives. Unmarked numbers belong to inactive results.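 The calls were made as follows: active = median seed-adjusted z-score above 1 or below -1; inactive = the rest.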

This assay can be described thus: Novel Modifiers of Survival Motor Neuron (SMN) Protein: Gene Identification via Genome-wide siRNA Screen. The settings on record: HEK293T SMN2-luciferase reporter, siRNA knockdown, 72 h; actives lie on both sides. The text has this: Spinal muscular atrophy (SMA) is the most common neuromuscular autosomal recessive disorder and one of the leading genetic causes of infant death. SMA results from mutations inducing loss of function or deletion in the survival of motor neuron-1 gene (SMN1), leading to deficiency of the survival motor neuron (SMN) protein. Although a second nearly identical gene, SMN2, is retained in humans, its expression primarily produces an aberrantly spliced isoform that is largely unstable and quickly degraded. We performed a genome-wide RNAi screen using a cell-based reporter assay to identify genes and pathways that modulate SMN protein stability. The screen identified over 200 genes that led to the greatest increase or decrease in luciferase expression.
Using HEK293T cells stably expressing a luciferase reporter that combines the promoter and splicing based cassettes in tandem with the major portion of the native SMN2 cDNA with luciferase, we performed a genome-wide RNAi screen to identify modulators of SMN protein levels. Luciferase is expressed when full-length SMN protein is generated with luminescence signal proportional to SMN protein levels. Our luciferase-based reporter assay was used to screen Ambion Silencer Select Human Druggable Genome siRNA library (10418 genes, 3 unique siRNAs per gene) using lipid-based reverse transfection.
Briefly, 1 pmol of each siRNA was spotted to a well of a 384-well plate (Corning, Corning, NY) and 20 microL of serum-free DMEM containing […] of Lipofectamine RNAiMax (Life Technologies, Carlsbad, CA) was then added to each well. Transfected cells were maintained at 37 degrees C in 5% CO2 for 72 hours, 20 microL of ONE-Glo Reagent (Promega) was added to wells for luciferase quantification. Raw luminescence reads were normalized to Ambion(R) Silencer(R) Negative Control #2 siRNA, then log10 transformed. A robust statistical measure of median absolute deviation (MAD) to standardize siRNA activities from each screen. Common Seed Analysis was used to help prioritize clean hits as opposed to those appearing to arise from seed based off-target effects. Candidate modulators were defined as the genes having a MAD score greater than 1.0 or less than -1.0.
Regarding AGAACUUCAUGGACAUAGATT against CNR1, the median seed-adjusted z-score is 0.0359. The value for GCAGUUUCGAAAUCAACGATT against TEX14 was -0.107; that for CCGAAUGAAUGGUGAUAAATT against TUSC3 was 0.138. As to GCAUCUAAUACUUAUGGAATT against MS4A4A, the median seed-adjusted z-score was 0.296. For the sequence GGCACUCAGCGCAAGAAGATT against TIGD5, the median seed-adjusted z-score was 0. The value for ACUACCUUCUCAUCAAGGATT against CCL19 was 0.0364; that for GUGAGACAGUUGACCGAGATT against SLC26A2 was -1.25 (active). The value for GCACCUAUCUUGACCUGCUTT against CTSC was 0; that for CAUUUUCAGUCUUUAGAAATT against RNF34 was -0.0857; that for CAAUAGUCCUGAGACCGAATT against MYST3 was -0.49.

With GACUGGAGAUAUCAAGGAATT against SQLE, the median seed-adjusted z-score is -1.14 (active). To GAAUAUGCAUUGCUAACCATT against SV2C belongs 0.183; to GCACAGGUCUAAUUCGUCUTT against GRIK1, -0.31; to CCUGAACACACCUUACAUATT against RNASE8, 0.00771.

In the case of CCCUGUCCUUAGCACUCUATT against GFI1B, the median seed-adjusted z-score was 0.154. On to GAGAAGAUGUGGACAUACATT against GRIA1, for which the median seed-adjusted z-score is 0.927. Turning to CCAUGUUUCUCAUUAGUGUTT against NTSR1, the median seed-adjusted z-score is -1.1 (active). The value for GGUCCUCAUUGAAAACGAATT against BTBD11 was -0.00434; that for CAUCACCGCUGGGUCCAAATT against FABP1 was -0.302; that for GCUUUCAGCUGAACGAACUTT against LTF was 0.236.

For GGGCUGAUGUUAUCAACUUTT against CNTNAP2, the median seed-adjusted z-score was -0.196. To CGAGAGGGCUGUUUCCAAATT against LIMS3 belongs -0.078; to GGACAGCUAUGACUCGGAUTT against DOC2A, 0.299. To CAACGGCUCUUAGACCACATT against SPRY4 belongs -1.23 (active); to AAGUACAUAUAACCACUUATT against RAB14, -0.0567; to CCUCGAUAUUUUAACCUUUTT against EID2, -1.04 (active). Take CCUUGAUAGUGGUCGGGAATT against OSBPL3: the median seed-adjusted z-score was 0.0159. The value for GCCCUUUACAUACUCUUCATT against IL23R was 0.512. To CGUCCAAGAUCGAACCCAUTT against HIRA belongs 0.286; to ACAACUUCGUUUUCGGUCATT against TUBB2C, 0; to CGGUGGGAUGGGAACGAAATT against DRAP1, 1.08 (active). The value for CAAUAUCUGCUGUUAGCAATT against SCARB2 was -0.244; that for GGCUCCUCCUUGUACUCAATT against FOXO3 was -0.712.

CCCUGACUCUUGGAUAUGATT against MEOX1: the median seed-adjusted z-score was 0.0171. To GCAUCUCUUCUAUGCCGAATT against MATN2 belongs 0.275; to GCACUAAGAGUGACGUGUATT against PSKH1, -2.03 (active); to GACUUACUUAGAUAUGAGATT against ZNF568, 0.501. The value for GAAACUUCCUAAGUCGAAATT against FAM57A was 0.0434; that for CGCUGAUUUUCGAGUGUAATT against EHMT2 was 0.295.

Consider GGGAUUAUCUUGCUUCCAATT against LPCAT2, for which the median seed-adjusted z-score is 0.

Consider GCGCAGACGUGAUUGUCAATT against DAO, for which the median seed-adjusted z-score was -0.00887. To GCCUUCAAUUUUCAUACAATT against ZNF19 belongs 0; to AGUUUCAUUUCAAUAAGUATT against HOXD1, 0.144; to GAAGCUCUACUCACAGUUUTT against GSTM2, -0.464. The value for GCGUGGAAAUUGUACCCGUTT against MBNL3 was -0.189; that for GGCUAUAUCGUCACAAUGATT against ABCA4 was -1.09 (active). To CCAUAACCUUAUUGACGCATT against LRFN4 belongs -0.076; to GCACAAGGAGUGACCUUCUTT against GCHFR, -0.559.

For GAAUUGUACCUACUUCUGUTT against PTPLA, the median seed-adjusted z-score is 0.291. The value for GCAUCGACCGGGUUUAUGATT against KARS was -0.152; that for GAAGAUUGCUCAGCGAUUATT against PRPF3 was -0.289; that for GCUUCGUGCUAGAUAAAGATT against NOP14 was -0.344. To GGGACGGAAUAAAUGCUCUTT against NDUFA13 belongs -0.138. The value for GCCUUAAGGUAUUCGUGUATT against EXTL1 was 0.
